Source: PubChem BioAssay (NCATS)
Inconclusive results are not listed. A number with no mark means an inactive call. Calls of active or inactive are those of the source. The call rests on the fitted dose curve; in most records, active means well fitted inhibition curve with a large enough effect; inconclusive means small, poorly fitted or top-dose-only effect; inactive means no such curve, though single readings can be large or run the other way.

assay: qHTS to identify inhibitors of the type 1 interferon - major histocompatibility complex class I in skeletal muscle: primary screen against the NCATS Mechanism Interrogation Plate v5.0 (MIPE) Libary (AID 1347411); details: iHSKM cells + IFN-b, HiBiT-tagged MHC-I luminescence, 24 h; series mostly up to 45.8 µM; activity change, negative = inhibition: at the top concentration; further: nearly all actives have a fitted effect of over 65% in size;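 on activity change, negative = inhibition: plate controls were vehicle for no effect and reference inhibitor for full effect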
Excerpt: Assay Submitter (PI): Travis B. Kinder Ph.D. & James Inglese Ph.D.
Assay Development and Screening Technology Laboratory (ADST)
National Center for Advancing Translational Sciences (NCATS), Rockville, MD
National Institute of Health (NIH), Bethesda, Maryland
Idiopathic inflammatory myopathies, collectively referred to as myositis, are a group of rare autoimmune diseases characterized by skeletal muscle inflammation, weakness, and usually accompanied by systemic pathologies of the skin, lungs, or vasculature. Current immunosuppressive therapies and glucocorticoids are often not curative and are accompanied by harsh side effects, especially in children with juvenile myositis. We initiated a drug repurposing and development program to identify more targeted, less toxic therapeutics to treat myositis. Although its cause is not known, muscle from a subset of patients have an abundance of the inflammatory type 1 interferon (IFN) and a down-stream product major histocompatibility complex class I (MHC class I), which are both thought to contribute to damage and weakness. We conducted quantitative high throughput screening on 6,576 compounds (4,679 unique) through a series of cell-based assays to identify those that inhibit the IFN-stimulated expression of MHC class I in muscle precursor cells (myoblasts). The compound identification and evaluation strategy utilized a primary screen with reporter-tagged MHC class I in genome-engineered myoblasts, ATP content counter screen for viability, HLA-ABC immunofluorescence secondary screen, and HLA-B RT-qPCR tertiary screen.
The primary screen utilized CRISPR/Cas9 genome-engineering of immortalized human myoblasts, C25cl48, where a pro-luminescent reporter HiBit was fused to the C-terminus of endogenous MHC class I allele HLA-B*08:01 (HLA-B HiBit myoblasts). HiBit is an 11 amino acid fragment of NanoLuc luminescent reporter (Promega Corporation), and when complexed to the larger LgBit fragment, the reconstituted enzyme produces light in the presence of furimazine substrate (Schwinn et al., 2018). Briefly, HLA-B HiBit myoblasts were plated into 1536-well plates, treated with 4.0 ng/ml human IFN-beta and 2,480 compounds from the NCATS Mechanism Interrogation Plate v5.0 (MIPE5.0) in an 11-point, 1:3 titration with a high final concentration of 46 uM. After 24 hrs of treatment, cells were assayed by Nano-Glo HiBiT Lytic Detection System (Promega) and luminescence measured by a ViewLux 1430 Ultra HTS (Perkin Elmer).
Schwinn MK, Machleidt T, Zimmerman K, Eggers CT, Dixon AS, Hurst R, Hall MP, Encell LP, Binkowski BF, Wood K V. 2018. CRISPR-Mediated Tagging of Endogenous Proteins with a Luminescent Peptide. ACS Chem Biol 13:467-474. doi:10.1021/acschembio.7b00549
PROTOCOL TABLE (as described by Inglese et al., 2007)
SEQUENCE No. (e.g., 1, 2, 3, etc.); […] (e.g., Cells, Incubation, Reagent, etc.); VALUE; DESCRIPTION
1a; Cells; 5 uL; Use a Multidrop Combi (Thermo Scientific) to seed 300 cells/well into 24 Greiner 1536 well white/solid bottom, high base, TC plates in 5 ul/well of iHSKM growth medium (GM) without dexamethasone into columns 1+2. Add metal lids with gas-exchange holes
1b; Cells; 5 uL; Use a Multidrop Combi (Thermo Scientific) to seed 300 cells/well into 24 Greiner 1536 well white/solid bottom, high base, TC plates in 5 ul/well of iHSKM GM without dexamethasone + 4 ng/ml IFN-b into columns 3 - 48. Add metal lids with gas-exchange holes
2; Incubate; 1 hr; Incubate at 37 C, 5% CO2, 95% RH
3; Compounds; 23 nl; Use Pin Tool (Wako) to transfer DMSO control, ruxolitinib IFN-b inhibitor control [High Concentration = 80 uM final, 16-pt, 1:2 in duplicate], and library compounds in DMSO
4; Incubate; 24 hrs; Incubate at 37 C, 5% CO2, 95% RH
5; Dispense; 2.5 ul; Use BioRAPTR FRD (Beckman Coulter) to add HiBit lytic reagent
6; Incubate; 10 min; Incubate in the dark at ambient temperature for lysis
7; Detector; 5 sec; Measure luminescence with ViewLux 1430 Ultra HTS (Perkin Elmer). […]
Potency means the concentration at half of the fitted maximal effect.

Row | SMILES | activity change, negative = inhibition | Potency
1 | Cn1cc(-c2nc(N[C@@H]3CCCC[C@@H]3N)c(F)c3c2C(=O)NC3)cn1 | -16.3% [at 5.1 µM] | –
2 | O=C1OC2(CCC(C(=O)Nc3ccn(-c4ccccc4F)n3)CC2)c2cnccc21 (stereo not given) | 3.98% | –
3 | CC(=O)NCC(=O)N1[C@@H]2CC[C@H]1c1ccc(Nc3ncc(C(F)(F)F)c(NC4CCC4)n3)cc12 | – | 4.66 µM (active)
4 | N=C1S/C(=C\c2ccc(-c3ccc4c(c3)C(=O)NC4=O)o2)C(=O)N1c1ccc(Br)cc1 | 6.58% [at 15.5 µM] | –
5 | COc1ccc(-c2oc3c(CC=C(C)C)c(OC4O[C@H](CO)[C@@H](O)[C@H](O)[C@H]4O)cc(O)c3c(=O)c2OC2O[C@@H](C)[C@H](O)[C@@H](O)[C@H]2O)cc1 (stereo not given in full) | 9.63% | –
6 | CO[C@H]1/C=C\C=C(\C)C(=O)NC2=CC(=O)C(NCCN(C)C)=C(C[C@@H](C)C[C@H](OC)[C@H](O)[C@@H](C)/C=C(/C)[C@@H]1OC(N)=O)C2=O | – | 0.0466 µM (active)
7 | CN(CCOc1ccc(-c2ccc3c(c2)OCO3)cc1C(C)(C)C)CC(=O)O | -12.2% | –
8 | C=C1C[C@@H]2CC[C@@]34C[C@H]5O[C@H]6[C@@H](O3)[C@H]3O[C@H](CC[C@@H]3O[C@H]6[C@H]5O4)CC(=O)C[C@@H]3[C@@H](OC)[C@@H](C[C@H](O)CN)O[C@H]3C[C@H]3O[C@@H](CC[C@@H]1O2)C[C@@H](C)C3=C | -7.19% [at 8.44 µM] | –
9 | COc1cc2c(NC3CCN(C4CCCCC4)CC3)nc(N3CCCN(C(C)C)CC3)nc2cc1OCCCN1CCCCC1 | – | 11.7 µM (active)
10 | CN1[C@@H]2CCC[C@H]1CC(NC(=O)c1nn(C)c3ccccc13)C2 (stereo not given in full) | 10.4% | –
11 | O=C(O)c1ccccc1-c1ccc(/C=c2\sc3nc4cc(Br)cnc4n3c2=O)o1 | 4.91% [at 15.5 µM] | –
12 | CC1(C)OC2=C(C(=O)c3ccccc3C2=O)[C@H](NCc2ccccc2)[C@@H]1O | – | 9.3 µM (active)
13 | Cc1ccc(NS(=O)(=O)c2cccc(C#N)c2)c2[nH]cc(C#N)c12 | 3.59% | –
14 | C[C@H](NC(=O)/C(C#N)=C/c1cccc(Br)n1)c1ccccc1 | – | 10.4 µM (active)
15 | C[C@@H]1CC(=O)Nc2cccc(-c3ccc4c(c3)c(-c3cnn(C)c3)nn4C)c2N1 | 0.179% | –
16 | CC(C)(O)CNc1ncc(-c2ccnc(Nc3ccncc3)n2)c(CC2CC2)n1 | – | 16.5 µM (active)
17 | O=C(O)CNC(=O)c1nc(Cl)c2ccccc2c1O | -4.49% | –
18 | COc1ccc(C(=O)N2CCN(c3ccc4c(c3)CCC(=O)N4)CC2)cc1OC | -13.5% | –
19 | N=C1CCCN1Cc1[nH]c(=O)[nH]c(=O)c1Cl | 4.08% | –
20 | C=CCN1C[C@H](C(=O)N(CCCN(C)C)C(=O)NCC)CC2c3cccc4[nH]cc(c34)C[C@H]21 (stereo not given in full) | 20% | –

Row | SMILES | activity change, negative = inhibition | Potency
21 | CCC1CCCCN1C(=O)n1ncc(C(O)(c2ccccc2)c2ccccc2)n1 (stereo not given) | -4.99% | –
22 | CN[C@@H](C)C(=O)N[C@H](C(=O)N1CCC[C@H]1C(=O)Nc1sc(-c2ncco2)nc1-c1ccccc1)C1CCCCC1 | -16.9% | –
23 | CN(C)CCN1C(=O)c2cccc3cc(NC(N)=O)cc(c23)C1=O | – | 7.39 µM (active)
24 | O=C(C[C@@H]1C/C=C\CCC(=O)O[C@H](c2ccccc2)CNC1=O)NCc1ccc(Cl)cc1 | 28% | –
25 | Cc1cnc(NC(=O)c2cc(Oc3cnc(C(=O)N(C)C)nc3)c3cc(C)oc3c2)cn1 | 6.8% | –
26 | C=C1C(=O)O[C@@H]2[C@H]3C(C)=CC[C@@]34O[C@@]4(C)CC[C@@H]12 | – | 16.5 µM (active)
27 | Nc1nccc(-c2c(-c3ccc(F)cc3)ncn2C2CCN(Cc3ccon3)CC2)n1 | -5.96% | –
28 | NS(=O)(=O)c1ccc(NC(=S)N2CCN(C/C=C/c3ccccc3)CC2)cc1 | -10% | –
29 | O=C(/C=C/c1ccc(/C=C/C(=O)Nc2ccc(C3=NCCN3)cc2)cc1)Nc1ccc(C2=NCCN2)cc1 | -3.84% [at 5.1 µM] | –
30 | C[C@@]12C(=O)OC(=O)[C@]1(C)[C@H]1CC[C@@H]2O1 | – | 5.87 µM (active)
31 | O=C1CC(c2c[nH]c3ccc(F)cc23)C(=O)N1 (stereo not given) | -5.38% | –
32 | COc1ccc2c(c1)C(c1ccc(F)cc1)=C(CN1CCCC1)CO2 | -22.5% | –
33 | Cc1ccc(NS(=O)(=O)c2ccc3c(c2)C2C=CCC2C(c2ccc(C(=O)O)cc2)N3)cc1C (stereo not given) | -4.58% | –
34 | COc1ccc(S(=O)(=O)N[C@@H](CNc2nc(C)nc(N3CCC(c4ccc5c(n4)NCCC5)CC3)c2C)C(=O)O)cc1 | -21.8% | –
35 | C[C@H](NC(=O)[C@H]1NCC[C@@H]1O)c1ccc(-c2noc(CCC3CCCC3)n2)cc1 | -16.3% | –
36 | CN(C(=O)CNC(=O)/C=C/c1cccc(Cl)c1)C1CCS(=O)(=O)CC1 | -5.66% | –
37 | COc1cc2c(Oc3ccc4[nH]c(C)cc4c3F)ccnc2cc1OCC1(N)CC1 | 2.87% | –
38 | CCS(=O)(=O)N1CCC(C(C)n2c(C)c(C(=O)NCc3c(OC)cc(C)[nH]c3=O)c3ccccc32)CC1 (stereo not given) | -2.46% | –
39 | COc1cccc(-c2c(C)n(Cc3c(F)cccc3C(F)(F)F)c(=O)n(C[C@H](NCCCC(=O)O)c3ccccc3)c2=O)c1F | – | inactive
40 | C[C@H]1CC2[C@@H]3CCC4=CC(=O)C=C[C@]4(C)[C@@]3(F)[C@@H](O)C[C@]2(C)[C@@]1(O)C(=O)CO (stereo not given in full) | -18.6% | –
